Most compounds without a hit are left out; they make up all but 5.8% or so of the library.
FLuc inh: inhibitors of firefly luciferase; purified firefly luciferase, luminescence, 8 min; Potency, µM (top dose mostly 57.1 µM), usual class: inhibitors; 2.2% of 72,000 active; AID 411; further: nearly all actives have a fitted effect of over 40% in size
Target sequence (P08659 whole entry, looked up): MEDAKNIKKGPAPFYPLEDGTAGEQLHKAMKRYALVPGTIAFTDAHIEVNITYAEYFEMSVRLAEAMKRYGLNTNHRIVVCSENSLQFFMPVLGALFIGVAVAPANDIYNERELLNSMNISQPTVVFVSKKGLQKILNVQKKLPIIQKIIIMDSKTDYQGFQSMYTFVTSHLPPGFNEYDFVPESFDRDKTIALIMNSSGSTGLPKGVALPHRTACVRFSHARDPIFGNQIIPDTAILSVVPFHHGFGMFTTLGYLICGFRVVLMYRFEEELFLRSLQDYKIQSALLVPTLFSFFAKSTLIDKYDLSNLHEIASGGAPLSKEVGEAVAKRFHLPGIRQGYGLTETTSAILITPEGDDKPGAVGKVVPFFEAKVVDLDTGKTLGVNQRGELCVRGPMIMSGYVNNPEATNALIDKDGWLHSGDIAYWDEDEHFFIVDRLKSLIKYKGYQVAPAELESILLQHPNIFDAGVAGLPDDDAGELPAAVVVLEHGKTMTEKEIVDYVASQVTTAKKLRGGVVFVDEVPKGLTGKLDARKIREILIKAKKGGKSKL
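Titration-based qHTS; buffer 50 mM imidazole pH 7.2, 50 mM KCl, 7 mM MgCl2, 10 uM ATP, 0.01% Tween 20, 0.05% BSA; luciferase/luciferin detector mix added after compound; 8 min, ambient; luminescence.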
TSHR ag: TSH receptor (human) agonism | AID 926 | HEK293-CNG-TSHR cells (CNG channel as cAMP sensor), membrane potential dye, cAMP | Potency, µM (doses to about 57.1 µM), hits mostly activators | 0.48% of 73,000 active; active means well fitted activation curve with a large enough effect in the main read-out, with a control signal flat, not every such curve was filed as active; inconclusive means small, poorly fitted or top-dose-only effect, or a change in a side signal; inactive means no such curve, though single readings can be large or run the other way; reference of the percent scale not stated here;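 further: the control signal comes from parental cells without the receptor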
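HEK 293 cells stably expressing TSHR and a cAMP-gated CNG channel; parental CNG-only cells as counterscreen. Cells preloaded 60 min with membrane potential dye plus 100 uM RO 20-1724, then compound 30 min; fluorescence read at 590 nm.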
GBA activity: alters purified human glucocerebrosidase activity; P04062; purified enzyme, resorufin glucoside fluorescence (screen aimed at inhibitors), 20 min; Potency, µM; 1.1% of 48,000 active; AID 360; in the data active means potency below about 15 µM; inconclusive means mostly about 16 µM to 33 µM;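 further: the screen sought inhibitors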
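Compounds titrated against 0.2 nM normal enzyme, 30 uM resorufin beta-D-glucopyranoside substrate, citrate/phosphate buffer with taurocholate and tween-20, pH 5.9. Reaction ran 20 min at room temperature; fluorescence (Ex 548/Em 600) gave AC50.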
PK Bst: pyruvate kinase (B. stearothermophilus) modulation | purified pyruvate kinase, luminescence ATP production; ribose 5-phosphate activator present at AC10 | Potency, µM | 1.2% of 51,000 active; in the data active means potency below about 11 µM; inconclusive means mostly about 12 µM to 25 µM;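 the screen sought inhibitors and activators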
HEK293 cAMP cs: raises cAMP in parental HEK293 cells, TSHR agonist counter-screen; Potency, µM (titrated, usually from 57.1 µM), usual class: activators; parental HEK293 CNG cAMP sensor, membrane potential fluorescence; 2.5% of 73,000 active; AID 938; further: nearly all actives have a fitted effect of over 55% in size
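Parental HEK 293 cells stably expressing a modified CNG channel (no TSHR) report cAMP rise as membrane depolarization. Membrane potential dye with 100 uM RO 20-1724 was loaded for 60 min at room temperature, then compound added for 30 min; fluorescence read at 590 nm.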
Large screens that a line does not name were inactive. Unless noted, the call rests on the fitted dose curve; in most records, active means well fitted curve in the direction sought with a large enough effect; inconclusive means small, poorly fitted or top-dose-only effect, or another doubt; inactive means no such curve, though single readings can be large; an effect the other way counts as inactive or inconclusive.

Cc1ccc(C)n1-n1c(C)nc2scc(-c3cccs3)c2c1=O	TSHR ag inconclusive, HEK293 cAMP cs inconclusive (no result: GBA activity, PK Bst)
C/C(O)=C(/N=O)C(=O)Nc1ccccc1	none
O=S(=O)(O)CCCc1cccc2ccccc12	none (no result: GBA activity, PK Bst)
Cc1ccc(-c2noc(-c3cccs3)n2)cc1	FLuc inh 7.9µM (no result: GBA activity, PK Bst)
CCc1nnc(NC(=O)c2cccc(S(=O)(=O)N3CCN(c4ccccc4)CC3)c2)s1	GBA activity 9.8
CCCCNc1nc2ccccc2n1CC(=O)N1CCc2ccccc2C1	TSHR ag inconclusive, HEK293 cAMP cs 2µM
CCCCOCCCNC(=O)Cc1cccs1	TSHR ag inconclusive, HEK293 cAMP cs 1.6µM (no result: GBA activity, PK Bst)
COC(=O)[C@@]1(Cc2ccccc2)[C@H]2c3cc(C(=O)N4CCCC4)n(Cc4ccccn4)c3C[C@H]2CN1C(=O)c1ccccc1	TSHR ag inconclusive, HEK293 cAMP cs 3.2µM (no result: FLuc inh, GBA activity, PK Bst)
CCOC(=O)C(/C(N)=N/C(=O)Nc1ccccc1)=C(\C)O	FLuc inh 13µM (no result: GBA activity, PK Bst)
CCN(CC)C(=O)Oc1ccc2c(=O)c(-c3ccccc3)coc2c1	FLuc inh 16µM, TSHR ag inconclusive, HEK293 cAMP cs inconclusive (no result: PK Bst)
Cc1cccc(CNc2nc(-c3ccc4c(c3)OCO4)nc3ccccc23)c1	TSHR ag inconclusive, HEK293 cAMP cs inconclusive (no result: GBA activity, PK Bst)
CCC(=O)Nc1cc2nn(-c3ccc(OC)cc3)nc2cc1C	FLuc inh 1.3µM, PK Bst 3.4
O=C(NCCN1CCCC1)c1ccc(-n2c(=O)c(=O)[nH]c3ccccc32)cc1	none (no result: FLuc inh, GBA activity, PK Bst)
CC(=O)O[C@@H]1CC[C@]2(C)[C@H]3CC[C@]4(C)[C@H](C[C@H]5CCCC[C@@]54C(C)=O)[C@@H]3CC(=O)[C@@]2(O)C1	none (no result: GBA activity, PK Bst)
CC(=O)OC[C@@H]1O[C@@H](O/N=C2/C[C@@H](O)[C@@H](O)[C@@H]3[C@@H]4C(=O)N(C[C@@H]5CCCO5)C(=O)[C@H]4CC[C@@H]23)[C@H](OC(C)=O)[C@H](OC(C)=O)[C@@H]1OC(C)=O	none (no result: GBA activity, PK Bst)
CCCN(CCC)C(C(=O)Nc1cccc(OC)c1)c1ccccc1 (stereo not given)	TSHR ag inconclusive, HEK293 cAMP cs 25.1µM
Cc1cc(C)c(-c2cc([C@H](C)O/N=C\[C@@H](C)[C@H](OCc3ccccc3)C(C)C)on2)c(C)c1	none (no result: GBA activity, PK Bst)
NC(=O)c1c(NC(=O)c2cc3ccccc3o2)sc2c1CCC2	FLuc inh 3.16µM (no result: PK Bst)
COCCn1c(C)cc(C(=O)CSc2nnc3ccccn23)c1C	FLuc inh 10µM (no result: GBA activity, PK Bst)
CCOCCOC(=O)COc1ccc(N2C(=O)c3ccccc3C2=O)cc1	FLuc inh 16µM (no result: GBA activity, PK Bst)
COc1cccc(Cn2c(C3CC3)nc3ccc(NC(=O)c4ccco4)cc3c2=O)c1	none (no result: GBA activity, PK Bst)
CC1(C)O[C@H]2[C@@H](c3[nH]nc4c(=O)[nH]c(=O)[nH]c34)OC[C@H]2O1	none (no result: GBA activity, PK Bst)
CCOc1ccc(NC(=O)Cn2nnc(-c3ccccc3NC(=O)CC)n2)cc1	none
CNC(=O)[C@@H](Cc1ccccc1)N(C)C(=O)[C@@H](Cc1ccc2ccccc2c1)N(C)C(=O)/C=C/CC(C)(C)N	none (no result: FLuc inh, GBA activity, PK Bst)
CN[C@]1(C)[C@@H]2CC[C@@H](C2)C1(C)C	none (no result: GBA activity, PK Bst)
CN(Cc1ccco1)c1ncncc1-c1cccnc1	none (no result: GBA activity, PK Bst)
Nc1ccc(CCNc2ncnc3c2ncn3[C@@H]2O[C@@H](CO)[C@H](O)[C@@H]2O)cc1	TSHR ag inconclusive, HEK293 cAMP cs inconclusive (no result: GBA activity, PK Bst)
Cn1cccc1C(=O)Nc1nc(-c2ccccn2)cs1	FLuc inh 20µM, TSHR ag inconclusive, HEK293 cAMP cs inconclusive
COC(=O)c1ccc2c(=O)n(C3CCCCC3)c(SCC#N)nc2c1	TSHR ag inconclusive, HEK293 cAMP cs 20µM (no result: GBA activity)
CCOC(=O)C1CCCN(C(=O)c2cc3nc(-c4cccc(OC)c4)cc(C(F)(F)F)n3n2)C1 (stereo not given)	GBA activity 7.2
Cc1noc(C)c1C(=O)N1CCC2(CCN(Cc3ccccc3)CC2)CC1	none (no result: GBA activity, PK Bst)
CCSc1nc2cc(C(=O)OC)ccc2c(=O)n1CC	TSHR ag inconclusive, HEK293 cAMP cs inconclusive (no result: GBA activity)
CCC/C=C(\CCC)C(NC(=O)c1ccc(-c2ccccc2)cc1)c1ccc(C(=O)OC)cc1 (stereo not given)	none (no result: FLuc inh, GBA activity, PK Bst)
N[C@H](CCC(=O)N[C@H](CSN=O)C(=O)NCC(=O)O)C(=O)O	none (no result: GBA activity, PK Bst)
COc1cccc(-c2nn(C)c3sc(C(=O)N4CCN(c5ccccn5)CC4)cc23)c1	TSHR ag inconclusive, PK Bst 7.3, HEK293 cAMP cs inconclusive
CCOc1ccc(-c2nc(C#N)c(N3CCN(CC)CC3)o2)cc1	PK Bst inconclusive (no result: TSHR ag, GBA activity, HEK293 cAMP cs)
CC[C@@H](c1ccccc1)n1c(=O)n2n(c1=O)[C@H]1[C@H](O)[C@H]3O[C@H]3C(=O)[C@H]1CC2	none (no result: GBA activity, PK Bst)
COCCNC(=O)C(c1ccc(C)o1)N(Cc1ccc(OC)cc1)C(=O)Cn1nnc2ccccc21 (stereo not given)	none
CS(=O)(=O)c1ncc(Cl)c(C(=O)Nc2ccc(N3CCOCC3)cc2)n1	none
Cc1cc(=O)oc2cc(OC3C=CC(C#CC(C)(C)C)OC3CO)ccc12 (stereo not given)	none (no result: FLuc inh, GBA activity, PK Bst)
COC(=O)C1=C(C)NC(C)=C(C(=O)OCCN(C)Cc2ccccc2)[C@@H]1c1cccc([N+](=O)[O-])c1	none (no result: GBA activity, PK Bst)
O=C(Nc1nc(-c2ccccn2)cs1)c1ccc(Cl)s1	none (no result: GBA activity, PK Bst)
COc1ccc(NC(=O)Cn2nnc(-c3ccccc3NC(=O)c3cccs3)n2)cc1	TSHR ag 25.1µM
O=C(c1ccco1)N1CCN(S(=O)(=O)c2ccc(Oc3ccccc3)cc2)CC1	TSHR ag inconclusive, HEK293 cAMP cs 20µM

Screens deposited in PubChem by National Center for Advancing Translational Sciences (NCATS).
